Measurements reported in PubChem BioAssay AID651789 (National Center for Advancing Translational Sciences (NCATS), 2012).
Records with an inconclusive call do not appear. Activity calls are given as the source filed them. Calls follow the shape of the dose curve; as a rule, active = well fitted inhibition curve with a large enough effect; inconclusive = small, poorly fitted or top-dose-only effect; inactive = no such curve, though single readings can be large or run the other way.

Experiment: Acumen qHTS Assay for Inhibitors of the mTORC1 Signaling Pathway in WT MEF Cells: Hit Validation; also: nearly all actives have a fitted effect of over 60% in size;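 as to activity change, negative = inhibition: phospho-rpS6 Ser235/236 immunofluorescence normalised to propidium iodide cell stain; percent of cells above a cutoff set by 7.5 nM rapamycin treated wells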
Settings: Acumen imaging; series mostly up to 37.3 µM; activity change, negative = inhibition: at the top concentration
In short: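 Read-out is immunofluorescent phospho-rpS6 (Ser235/236) normalised to PI-stained cell number, reported as % active cells using a 7.5 nM rapamycin threshold. Cells: WT or Tsc2-/-, p53-/- MEFs, compound-exposed 24 h at 37C; PI count also tracks viability.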
Potency is read from the fitted curve at half-maximal effect.

Compound | activity change, negative = inhibition | Potency
CCCCN(C)C(=O)CSc1c2c(nc3ccc(Cl)cc13)CCCC2 | 6.86% (inactive) | –
Cc1cc(C)c(-c2n[nH]c3c2C(c2ccccc2F)N(Cc2ccco2)C3=O)c(O)c1 (stereo not given) | -26.6% (inactive) | –
CC(C)c1ccc(C2Sc3ccccc3NC3=C2C(=O)c2ccccc23)cc1 (stereo not given) | -17.9% (inactive) | –
CCCS(=O)(=O)c1ncc(Cl)c(C(=O)N2CCN(c3ccc(OC)cc3)CC2)n1 | – | 2.93 µM (active)
CCS(=O)(=O)c1ccccc1C(=O)N(Cc1cccnc1)c1nc2cc(C)c(C)cc2s1 | -4.58% (inactive) | –
O=C(CN1C(=O)C(c2ccc(F)cc2)=NC12CCCCCC2)Nc1ccccc1Cl | 6.65% (inactive) | –
Cc1oc(-c2ccccc2F)nc1Cn1c(SCc2cccc(Cl)c2)nc2ccncc21 | 1.59% (inactive) | –
COc1ccc2cc(CNc3ccccc3)c(=O)n(CC(=O)Nc3ccc(C)cc3C)c2c1 | -22.6% (inactive) | –
Cc1cccc(CS(=O)(=O)c2ncc(Cl)c(C(=O)NCc3ccccc3)n2)c1 | – | 13.1 µM (active)
CCC(C(=O)N1CCN(c2cccc(C)c2C)CC1)n1nc(C)c2sc3ccccc3c2c1=O (stereo not given) | 23.3% (inactive) | –
CCOc1ccc(C(=O)NCCc2sc(-c3ccc(C)cc3)nc2C)cc1 | 0.501% (inactive) | –
CCN(C(=O)C(NS(=O)(=O)c1ccc(Br)s1)c1ccccc1)c1ccc(C)c(C)c1 (stereo not given) | -7.02% (inactive) | –
Cc1ccc(-c2noc(CCC(=O)N(C)c3ccccc3F)n2)cc1 | 10.4% (inactive) | –
COc1cc(NC(=O)c2cccc3c2C(=O)N(C2CCCCC2)C3)cc(OC)c1OC | -18.3% (inactive) | –
CCOc1ccc(NC(=O)CN2C(=O)C(c3ccc(Cl)cc3)=NC2(C)C)cc1 | 39% (inactive) | –
CC(C)S(=O)(=O)c1oc(-c2cccs2)nc1S(=O)(=O)c1ccc(F)cc1 | – | 0.826 µM (active)
CCOc1ccc(S(=O)(=O)Nc2ccc(OC)c(Cl)c2)c2cccnc12 | -2.29% (inactive) | –
Cc1cccc(Nc2nnc(-c3ccc(C)c(S(=O)(=O)N4CCN(C)CC4)c3)c3ccccc23)c1 | 46.8% (inactive) | –
COc1ccc(Cl)cc1NC(=O)CCCS(=O)(=O)c1nc(-c2ccc(OC)c(OC)c2)cc(C(F)(F)F)n1 | – | 3.69 µM (active)
O=C(CCCn1ccc2cc(S(=O)(=O)N3CCCC3)ccc21)NCc1ccc(Cl)cc1 | -26.8% (inactive) | –

Compound | activity change, negative = inhibition | Potency
COc1ccc(C)cc1NC(=O)CCNS(=O)(=O)c1cccc2nonc12 | 28.1% (inactive) | –
CCS(=O)(=O)c1ncc(Cl)c(C(=O)N(Cc2ccccc2)Cc2ccco2)n1 | – | 3.29 µM (active)
Cc1cc(C)c2oc(-c3cccc(NC(=O)COc4ccc([N+](=O)[O-])cc4)c3)nc2c1 | 1.31% (inactive) | –
Cc1ccc(S(=O)(=O)c2nnn3c2nc(NC2CCCCC2)c2sccc23)cc1C | -2.29% (inactive) | –
CC(C)(C)C1CCc2c(sc(NC(=O)C3c4ccccc4Oc4ccccc43)c2C(N)=O)C1 (stereo not given) | -24.8% (inactive) | –
Cc1ccc(C(=O)CC2(O)C(=O)N(Cc3ccccc3)c3ccc(Br)cc32)cc1 (stereo not given) | 0.517% (inactive) | –
CCS(=O)(=O)c1ncc(Cl)c(C(=O)N2CCN(c3cccc(Cl)c3)CC2)n1 | – | 2.61 µM (active)
CCOc1ccc(CCNC(=O)CCc2c(C)nc3cc(-c4ccccc4OC)nn3c2C)cc1 | 1.97% (inactive) | –
Cc1nc2ccc(S(=O)(=O)CCC(=O)Nc3ccc(Cl)cc3)cc2s1 | -9.92% (inactive) | –
COc1cc(NC(=O)CSc2ccc(-c3ccccn3)nn2)cc(OC)c1 | -20.3% (inactive) | –
CCNC(=O)c1c(NC(=O)c2nc(S(=O)(=O)CC)ncc2Cl)sc2c1CCCC2 | – | 0.585 µM (active)
Cc1ccccc1C(=O)N1CCN(CCc2ccccn2)CC1 | 3.82% (inactive) | –
CC1=Nc2cc(C(=O)NC3CCCC3)ccc2Sc2ccc(Cl)cc21 | – | 0.826 µM (active)
Cc1cc(C)cc(C(=O)Nc2ccc(-c3nc4ncccc4o3)cc2)c1 | -13.1% (inactive) | –
COc1cccc(-n2c(-c3ccco3)nc3c(cnn3-c3ccc(C)cc3)c2=O)c1 | -28.5% (inactive) | –
COc1ccc(NC(=O)c2c(NC(=O)COc3ccccc3)sc3c2CCC(C)C3)cc1 (stereo not given) | 38.3% (inactive) | –
CCCC(=O)OC1=CN(Cc2ccccc2)S(=O)(=O)c2ccccc21 | – | 3.69 µM (active)
CCOCc1cc(CN2CCN(c3ccccc3OC)CC2)c(O)c2ncccc12 | 3.82% (inactive) | –
Cn1nc(-c2ccc(OCC(=O)Nc3ccccc3)cc2)c2ccccc2c1=O | -6.11% (inactive) | –
COc1cc(CNc2ccc3c(c2)ncn3C(C)C)cc(OC)c1OC | -27% (inactive) | –
